This note sets out measurements from the supplement of paper PMC9801561.

± gives the standard deviation of the averaged measurements.
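Throughout, for DuctApe activity index of respiration/growth curve (0 no growth to 9 maximum): biolog PM4 phosphorus and sulfur plates, tetrazolium violet dye reduction read in the OmniLog every 15 min, kinetic curves scored by DuctApe, each plate run in triplicate.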

The first assay concerns Escherichia coli Nissle 1917. Nature of the assay: area under OmniLog respiration curve over 48 h (OmniLog units x h); higher = more growth / nutrient utilisation; extreme values may be limits of the assay. As to conditions: nutrient role: sole nitrogen source (pyruvate carbon); incubation: 48 h, 37 °C.
As to `NCCc1c[nH]cn1` [Histamine], the “area under OmniLog respiration curve” value amounted to 5.03 ± 0.54.
For `NCCCCN=C(N)N` [Agmatine], the “area under OmniLog respiration curve” value came out at 336 ± 570.
As for `CC(O)C(N)=O` (racemic) [DL-Lactamide], the “area under OmniLog respiration curve” value was determined as 57 ± 91.
Same read-out and setting: in the case of `NC(=O)C[C@@H](N)C(=O)O` [D-Asparagine] it was 1420 ± 780.
Same read-out and setting: then `NCCN` [Ethylenediamine], with 4.72; and `N[C@@H](Cc1c[nH]c2ccccc12)C(=O)O` [L-Tryptophan], with 3670 ± 1500.
`N[C@@H](Cc1c[nH]cn1)C(=O)O` [L-Histidine]: the “area under OmniLog respiration curve” value came out at 4.72.
On the same count and under the same terms, then `CC(C)[C@H](N)C(=O)O` [L-Valine], with 2650 ± 990; and `NCCCCCC(=O)O` [e-Amino-N-Caproic acid], with 1240 ± 1000; and `NO` [Hydroxylamine], with 5.62 ± 1.6.
As for `NCCCC[C@H](N)C(=O)O` [L-Lysine], the “area under OmniLog respiration curve” value stood at 301 ± 240.

Still in this assay, the particulars now being: nutrient role: sole phosphorus source (pyruvate carbon); incubation: 48 h, 37 °C.
On to `C[N+](C)(C)CCOP(=O)(O)O` [Phosphoryl Choline], for which the “area under OmniLog respiration curve” value is 8840 ± 430.
For the molecule `O=c1ccn([C@@H]2O[C@H](CO)[C@@H](O)[C@H]2OP(=O)(O)O)c(=O)[nH]1` [Uridine 2`-Monophosphate], the “area under OmniLog respiration curve” value stood at 6560 ± 4400.
Still for that read-out and setting: then `O=P(O)(O)O[C@H]1O[C@H](CO)[C@@H](O)[C@H](O)[C@H]1O` [D-Glucose-1-Phosphate], with 8060 ± 560; and `O=C(O)COP(=O)(O)O` [Phospho-Glycolic acid], with 9060 ± 940.
For the molecule `Nc1ncnc2c1ncn2[C@@H]1O[C@H](CO)[C@@H](OP(=O)(O)O)[C@H]1O` [Adenosine 3`-Monophosphate], the “area under OmniLog respiration curve” value is 9700 ± 640.
With `N[C@@H]1[C@@H](O)[C@H](O)[C@@H](COP(=O)(O)O)O[C@@H]1O` [D-Glucosamine-6-Phosphate], the “area under OmniLog respiration curve” value was 9120 ± 620.

The test system of a further assay is Escherichia coli Nissle 1917. Nature of the assay: DuctApe activity index of respiration/growth curve (0 no growth to 9 maximum) (index 0-9); higher = more growth / nutrient utilisation, active = 3 or more; extreme values may be limits of the assay. As to conditions: nutrient role: C-Source, amino acid; incubation: 48 h, 37 °C.
In the case of `O=C(O)[C@@H]1C[C@@H](O)CN1` [Hydroxy-L-Proline], the DuctApe activity index was 0 (inactive).
As to `N[C@@H](Cc1c[nH]cn1)C(=O)O` [L-Histidine], the DuctApe activity index was 0 (inactive).
With `CC(C)[C@H](N)C(=O)O` [L-Valine], the DuctApe activity index was 0 (inactive).
The same measure, in the same setting: then `NCCCC[C@H](N)C(=O)O` [L-Lysine], with 0 (inactive).

The assay is the same for the next values; noted with them: nutrient role: C-Source, carbohydrate; incubation: 48 h, 37 °C.
Take `OC[C@@H](O)[C@@H](O[C@@H]1O[C@H](CO)[C@H](O)[C@H](O)[C@H]1O)[C@H](O)[C@@H](O)CO` [D-Lactitol]: the DuctApe activity index is 7 (active).
Same read-out and setting: then `O=C[C@H](O)[C@H](O)[C@@H](O)CO` [L-Lyxose], with 4.33 (active).
The same measure, in the same setting: in the case of `CO[C@H]1O[C@H](CO)[C@@H](O)[C@H](O)[C@H]1O` [a-Methyl-D-Glucoside] it was 0 (inactive).
For the molecule `OCC1(O)OC[C@@H](O)[C@@H](O)[C@H]1O` (stereo partly drawn) [D-Psicose], the DuctApe activity index is 4 (active).
Still for that read-out and setting: then `OC[C@H]1OC(O)[C@@H](O)[C@@H](O)[C@@H]1O` (stereo partly drawn) [D-Mannose], with 8 (active); and `OC[C@H]1O[C@@](CO)(O[C@H]2O[C@H](CO)[C@@H](O)[C@H](O)[C@H]2O)[C@@H](O[C@H]2O[C@H](CO)[C@@H](O)[C@H](O)[C@H]2O)[C@@H]1O` [D-Melezitose], with 1 (inactive); and `O=C[C@@H](O)[C@H](O[C@@H]1O[C@H](CO)[C@H](O)[C@H](O)[C@H]1O)[C@H](O)CO` [3-O-b-D-Galactopyranosyl-D-Arabinose], with 8.33 (active).
As for `C[C@@H]1OC(O)[C@H](O)[C@H](O)[C@H]1O` (stereo partly drawn) [L-Rhamnose], the DuctApe activity index was 7.33 (active).
On the same count and under the same terms, in the case of `O=P(O)(O)O[C@H]1O[C@H](CO)[C@@H](O)[C@H](O)[C@H]1O` [D-Glucose-1-Phosphate] it was 8.67 (active); in that of `OCC(O)CO` [Glycerol], 7.67 (active).
